# Measurements published in the supplement of paper PMC7156485.
# ± gives the standard deviation of the averaged measurements.
# Assays:
# Conditions in all cases: concentration: 10 µM; 24 h
# [1] = system: HCC1569; assay: cell number relative to DMSO (% of DMSO); higher = more cells (less growth inhibition / toxicity)
# In short: (§1)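 HCC1569 and TDF cells were seeded at 800 per well in 384-well plates in RPMI with 10% FBS and treated with compounds at 10 µM for 24 h at 37 °C, in triplicate. After fixation in 3.7% formaldehyde, cells were stained with a rabbit anti-H1.0 antibody, an AlexaFluor 647 secondary and DAPI, and six fields per well were imaged at ×10. H1.0 nuclear intensity or cell number is given as percent of the plate control, using the median of replicates, with HCC1569 values smoothed for positional effects.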
# [2] = system: TDF; assay: as above
# In short: as §1
# [3] = system: TDF; assay: H1.0 immunofluorescence intensity relative to DMSO (% of DMSO); higher = stronger H1.0 induction, active = 120 or more
# In short: as §1
# [4] = system: HCC1569; assay: H1.0 immunofluorescence intensity relative to DMSO (% of DMSO); higher = stronger H1.0 induction, active = 140 or more
# In short: as §1
# 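Wherever H1.0 immunofluorescence intensity relative to DMSO is given: TDF is a line of transformed human dermal fibroblasts of mesenchymal origin.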
# 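Wherever cell number relative to DMSO is given: TDF denotes transformed human dermal fibroblasts of mesenchymal origin.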
smiles,measurement,setting,value
CC(C)NP(=O)(NC(C)C)OP(=O)(NC(C)C)NC(C)C [Tetraisopropyl pyrophosphoramide],cell number,[1],99.2
same,cell number,[2],104
same,H1.0 immunofluorescence intensity,[3],94.9 (inactive)
same,H1.0 immunofluorescence intensity,[4],105 (inactive)
Nc1ncnc2c1ccn2C1OC(CO)C(O)C1O (stereo not drawn) [Tubericidin],cell number,[1],42.7
same,cell number,[2],32.3
same,H1.0 immunofluorescence intensity,[3],118 (inactive)
same,H1.0 immunofluorescence intensity,[4],70.1 (inactive)
CCC(C(=O)O)C1CCC(C)C(C(C)C(O)C(C)C(=O)C(CC)C2OC3(C=CC(O)C4(CCC(C)(C5CCC(O)(CC)C(C)O5)O4)O3)C(C)CC2C)O1 (stereo not drawn) [Salinomycin],cell number,[1],87.1
same,cell number,[2],87.7
same,H1.0 immunofluorescence intensity,[3],111 (inactive)
same,H1.0 immunofluorescence intensity,[4],110 (inactive)
O=C(Oc1ccc([N+](=O)[O-])cc1)N1CCN(Cc2cccc(Oc3ccccc3)c2)CC1 [4-nitrophenyl 4-(3-phenoxybenzyl)-1-piperazinecarboxylate],cell number,[1],97.4
same,cell number,[2],104
same,H1.0 immunofluorescence intensity,[3],101 (inactive)
same,H1.0 immunofluorescence intensity,[4],105 (inactive)
COC1=CC(=O)OC(C=Cc2ccc3c(c2)OCO3)C1 (stereo not drawn) [Methysticin],cell number,[1],106
same,cell number,[2],106
same,H1.0 immunofluorescence intensity,[3],90.6 (inactive)
same,H1.0 immunofluorescence intensity,[4],89 (inactive)
CCN1CC2(COC)C(O)CC(OC)C34C5CC6(O)C(OC)C(O)C(OC(C)=O)(C5C6OC(=O)c5ccccc5)C(C(OC)C23)C14 (stereo not drawn) [Aconitine],cell number,[1],99.9
same,cell number,[2],97.3
same,H1.0 immunofluorescence intensity,[3],96.5 (inactive)
same,H1.0 immunofluorescence intensity,[4],94.5 (inactive)
Cc1cc2c(C(C)C)c(O)c(O)c(C=O)c2c(O)c1-c1c(C)cc2c(C(C)C)c(O)c(O)c(C=O)c2c1O [Gossypol],cell number,[1],80.6 ± 22
same,cell number,[2],99.6 ± 5.5
same,H1.0 immunofluorescence intensity,[3],92.2 (inactive)
same,H1.0 immunofluorescence intensity,[4],103 (inactive)
COc1cccc(C2(O)CCCCC2CN(C)C)c1 (stereo not drawn) [Tramadol],cell number,[1],100
same,cell number,[2],97.7
same,H1.0 immunofluorescence intensity,[3],99.3 (inactive)
same,H1.0 immunofluorescence intensity,[4],109 (inactive)
CC(C)CC1C(=O)N2CCCC2C2(O)OC(NC(=O)C3C=C4c5cccc6[nH]c(Br)c(c56)CC4N(C)C3)(C(C)C)C(=O)N12.CS(=O)(=O)O (stereo not drawn) [Bromocriptine mesylate],cell number,[1],99.5 ± 2.3
same,cell number,[2],102.8 ± 0.3
same,H1.0 immunofluorescence intensity,[3],94.1 (inactive)
same,H1.0 immunofluorescence intensity,[4],102 (inactive)
O=C(NCCN1CCC2(CC1)C(=O)NCN2c1cccc(F)c1)c1ccc(F)c(F)c1,cell number,[1],92.7
same,cell number,[2],92.3
same,H1.0 immunofluorescence intensity,[3],110 (inactive)
same,H1.0 immunofluorescence intensity,[4],107 (inactive)
CC(=O)OC1C(c2ccc(=O)oc2)C2(C)CCC3C(CCC4CC(O)CCC43C)C23OC13 (stereo not drawn) [Cinobufagin],cell number,[1],53.5
same,cell number,[2],42.2
same,H1.0 immunofluorescence intensity,[3],115 (inactive)
same,H1.0 immunofluorescence intensity,[4],99.5 (inactive)
Br.COC(=O)C1=CCCN(C)C1 [Arecoline hydrobromide],cell number,[1],101
same,cell number,[2],102
same,H1.0 immunofluorescence intensity,[3],93.3 (inactive)
same,H1.0 immunofluorescence intensity,[4],86.6 (inactive)
